Results: article PMC4552634, “A New Set of Chemical Starting Points with Plasmodium falciparum Transmission-Blocking Potential for Antimalarial Drug Discovery” (PLoS ONE, 2015)
Out of some 13,000 compounds screened, about 3,200 (25%) showed an effect of 50% or more. Some of the results follow.

Each molecule was assayed on P. falciparum stage V gametocytes. Settings: 48 h, 5 µM; inhibitor.
Set-up: BacTiter-Glo ATP luminescence viability of purified stage V gametocytes in 384-well plates, per cent inhibition versus DMSO

Compound	% Inhibition
COc1ccccc1CCNc1nc(C)cc(NCCC(=O)NCCOc2ccccc2)n1 [TCMDC-134799]	41.79%
Cc1c(Cc2ccc(F)cc2)c(Cl)nc2nc(N)nc(N)c12 [TCMDC-137680]	-6.829%
Cc1onc(-c2c(Cl)cccc2Cl)c1C(=O)N1CCc2cc3nccc(N4CCN5CCC[C@H]5C4)c3cc21 [TCMDC-140048]	3.329%
CCCCN=C(N)c1ccc(OCCCCCOc2ccc(C(N)=NCCCC)cc2)cc1 [TCMDC-137617]	33.37%
Cc1cc(Nc2ccc(C)c(C)c2)n2nc(C)nc2n1 [TCMDC-124418]	9.818%
CC(=O)Nc1ccc(C(=O)NC2CCN(c3ccnc4cc(Cl)ccc34)CC2)cc1 [TCMDC-133572]	1.937%
CC(c1cccc(S(=O)(=O)NCc2cccc(C(F)(F)F)c2)c1)N1CCC(N2CCCCC2)CC1 (centres unmarked) [TCMDC-133565]	5.245%
Cc1ccc(/C=C/C(=O)NC2CCC(N3CCC(c4ccccc4C)CC3)CC2)cc1C (stereo not drawn) [TCMDC-133526]	-66.55%
O=C(Nc1ccc(OC(F)(F)F)cc1)NC1CCN(c2ccnc3ccccc23)CC1 [TCMDC-133585]	-8.485%
COc1ccc(S(=O)(=O)Nc2cc(Br)cc3c2OCCC3)cc1N1CCN(C(=O)C(Cl)(Cl)Cl)CC1 [TCMDC-139661]	-19.32%
O=C(c1cc(C(=O)Nc2ccccc2F)c(=O)n(-c2ccccc2F)c1)c1cc(Cl)ccc1O [TCMDC-123625]	90.03%
CN(C(=O)c1snnc1-c1ccccc1)C1CCN(CCCCCNC(=O)/C=C/c2ccc(Cl)c(Cl)c2)CC1 [TCMDC-139993]	-14.58%
CCn1cc(C(=O)O)c(=O)c2cc(F)c(N3CCN(S(=O)(=O)c4ccc(N)cc4)CC3)cc21 [TCMDC-125809]	2.438%
Cc1cccc2nc(-c3ccc(-c4cccc(NC(=O)NCc5cccc(F)c5)c4)s3)[nH]c12 [TCMDC-133285]	-13.08%
CCCCCCNC(=O)C1Cc2c([nH]c3ccc(C)cc23)C2(CCN(CCc3ccccc3)CC2)N1 (centres unmarked) [TCMDC-141092]	-44.59%
FC(F)(F)Oc1ccc(-c2cnc3ccc(NCc4ccncc4)nn23)cc1 [TCMDC-136681]	34.75%
CCN(CC)CCCN(CCCN(CC)CC)c1cc(C)nc(Nc2ccc3cc(Br)ccc3c2)n1 [TCMDC-137611]	92.7%
c1ccc(CCNCc2ccc(-c3ccc(CNC4CCN(Cc5ccccc5)CC4)cc3)nc2)cc1 [TCMDC-141649]	82.96%
CCOC(=O)C(=CNc1ccc(Cc2cnc(N)nc2N)cc1CC)C(=O)OCC [TCMDC-137346]	53.58%
CC(C)n1ncc2c(C(=O)N3CCCCCC3)cc(-c3ccccc3)nc21 [TCMDC-125259]	6.769%
